PfHsp40 yeast: compounds rescuing yeast from Plasmodium falciparum HSP40 toxicity | S. cerevisiae expressing PfHsp40, growth rescue, ATP luminescence | growth rescue, % at 12.5 µM | actives 0.68% (n = 340,000) | AID 504582; in the data active = growth rescue above about 28%, passing the limit was not always enough; inconclusive = no clear call, values can overlap the other calls;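 note: yeast W303a lacking pdr1 and pdr3 grown in galactose medium; growth measured after three days at 30 °C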
PriA SSB inh: inhibitors of Klebsiella pneumoniae PriA binding to SSB C-terminal tail. AlphaScreen SSBct-PriA binding, biotinylated peptide. inhibition, % at 33 µM. actives 0.6% (n = 430,000). AID 1272365; in the data active = inhibition mostly above about 37%, no sharp cut-off; inactive = mostly below about 20%
MazF activator: activators of E. coli MazEF toxin-antitoxin RNase | P0AE70 | activation, % at 20 µM | FAM/BHQ RNA-DNA oligo cleavage fluorescence, 5 h | actives 0.32% (n = 350,000); in the data active = activation above about 50%
PrP 5UTR inh: suppresses PrP 5' UTR mRNA reporter expression | cell-based PrP 5' UTR mRNA reporter, plate reader | inhibition, % (concentration not given with the values) | actives 0.35% (n = 340,000); in the data active = inhibition above about 52%
PrPC TRFRET: inhibitors of human cell surface prion protein PrPC; P04156; TR-FRET read-out; inhibition, % at 13.8 µM; actives 0.43% (n = 370,000); AID 720596; in the data active = inhibition above about 24%
PrPC TRFRET cf: confirmation of inhibitors of cell surface human prion protein; actives 65% (n = 1,500); inhibition, % at 13.8 µM; cell surface PrPC level, TR-FRET; shares compounds with PrPC TRFRET; in the data active = inhibition above about 25%
LD9 tox: LD9 cell cytotoxicity, PrPc inhibitor counter-screen. shares compounds with PrPC TRFRET. LD9 cells cytotoxicity, luminescence viability. inhibition, % at 13.8 µM. actives 29% (n = 1,500); in the data active = inhibition above about 9.5%
Numbers stand for hits; n = inactive; u = inconclusive; x = no result shown; ! = not confirmed by another sample. In the library only some 1.8% were active in any assay of this set; here they are far more common.

SMILES	PfHsp40 yeast	PriA SSB inh	MazF activator	PrP 5UTR inh	PrPC TRFRET	PrPC TRFRET cf	LD9 tox
COc1ccc(C(C)=O)cc1CSc1nnc(-c2ccc(Cl)cc2)n1-c1ccccc1	n	n	n	n	56.1	n	n
CCCCNC(=O)CSc1nc(Cc2ccccc2)nc2ccccc12	n	n	n	n	28	38	n
Cc1nn(CC(=O)NCc2ccc(OC(C)C)cc2)c(=O)c2cc(-c3ccccc3)nn12	n	n	n	n	x	x	x
COc1ccc(C(=O)CCC(=O)NCCc2ccccc2F)cc1	n	n	n	n	n	x	x
CCOc1ccc2c(c1)C(C)=CC(C)(C)N2S(=O)(=O)c1ccc(NC(C)=O)cc1	n	n	n	77.7	24.5	n	16.0
Cc1cc(C(=O)Nc2ccc(F)c(Cl)c2)on1	n	n	n	n	n	x	x
Cc1ccc(C(=O)Nc2ccc3nc(C)sc3c2)o1	x	x	n	x	n	x	x
CCOc1ccc(C(=O)N/N=C/c2cccc3cccnc23)cc1	n	x	n	n	25	n	n
COc1cnc(-c2ccccn2)nc1N(C)C	n	98	n	n	26	27	n
BrC(=C\c1ccccc1)/C=N/n1cnnc1	n	n	n	n	34.4	n	37.3
COc1ccc(-c2cc(-c3nnc(SCC(=O)Nc4cccc(Cl)c4C)n3N)[nH]n2)cc1	x	x	x	x	n	x	x
COc1cccc(-c2cc3c(=O)n(-c4ccccc4)c(=S)[nH]c3s2)c1	n	n	n	n	31	67	n
NC(=O)c1cc(NC(=O)c2ccc(NS(=O)(=O)c3cccs3)cc2)cc(C(N)=O)c1	n	n	n	n	32.6	34.6	n
COc1ccc(-c2cn3c(C)c(C(=O)Nc4ccncc4)sc3n2)cc1	n	n	n	n	n	x	x
O=C(O)c1ccccc1C(=O)N1N=C(c2ccccc2)CC1c1ccccc1O (centres undefined)	n	n	n	n	n	x	x
C[C@@H]1CN([C@H](C)CO)C(=O)c2cc(NS(=O)(=O)c3cn(C)cn3)ccc2O[C@H]1CN(C)C(=O)Nc1ccccc1	n	n	n	n	n	x	x
Brc1ccc(-c2nn3c(-c4ccco4)nnc3s2)o1	n	n	n	n	61.8	75.7	n
CC(C)(C)C(=O)Nc1ncccc1C(O)c1cccc(C(F)(F)F)c1 (centres undefined)	n	n	n	n	n	x	x
O=C(Nc1ccc2nc3n(c(=O)c2c1)CCCCC3)c1c(F)ccc([N+](=O)[O-])c1F	n	n	n	n	26.1	28.2	95.8
COc1ccc(S(=O)(=O)Nc2ccc(C)cc2)cc1N(C)S(=O)(=O)c1ccc(Cl)cc1	n	n	n	n	25	n	n
COc1cccc(N2CCN(c3ncnc4c3[nH]c3ccccc34)CC2C)c1 (centres undefined)	x	x	x	x	55	75	90
CCOc1ccc(C2SCC(=O)Nc3c2c(=O)[nH]n3C2CCCCCC2)cc1 (centres undefined)	n	n	n	n	51	n	n
COc1ccccc1Cn1c(=S)[nH]c2ccc(Br)cc2c1=O	n	n	n	n	n	x	x
Cc1cc(NC(=O)CSc2ncnc3ccccc23)no1	n	n	n	n	36.5	93.6	n
O=C(NN1C(=O)/C(=C/C=C/c2ccco2)SC1=S)c1ccccc1O	n	n	n	n	n	x	x
SMILES	PfHsp40 yeast	PriA SSB inh	MazF activator	PrP 5UTR inh	PrPC TRFRET	PrPC TRFRET cf	LD9 tox
O=C(CCc1ccccc1)Nc1cccc(NC(=O)CCc2ccccc2)c1	n	n	n	x	25	n	n
Cc1nc(N2CCCC2)nc(C)c1NC(=O)c1ccco1	x	n	x	x	x	x	x
COC(=O)c1sc(NC(=S)NNC(=O)c2c(Br)c(C)nn2C)c(C(=O)OC)c1C	n	n	n	n	131.9	146.1	n
COc1ccc2c(CC(=O)Nc3ncc(C)s3)coc2c1	n	n	n	n	29	35	n
O=C(Nc1ccc(Cl)cc1)c1sccc1S(=O)(=O)N1CCN(c2ccc(F)cc2)CC1	x	n	x	x	x	x	x
CSc1nncn1N=Cc1ccc2c(c1)OCO2	x	n	x	x	x	x	x
CCCCCCC(=O)NNC(=O)c1c(O)c2ccccc2n(CC)c1=O	n	n	n	n	n	x	x
CCCc1nc(SCC(=O)Nc2cc(C)on2)c2ccccc2n1	n	n	n	n	122.9	120.4	n
COc1ccc2nc(NC(=O)NC34CC5CC(C3)CC(c3ccc(C)cc3)(C5)C4)sc2c1	x	n	x	x	x	x	x
Cc1cc(NC(=O)CSc2nc(C(C)(C)C)nc3ccccc23)no1	n	n	n	n	n	x	x
Cc1cc(NC(=O)CSc2nc(-c3cccs3)nc3ccccc23)no1	n	n	n	n	43.9	101.8	n
CCN(CC)S(=O)(=O)c1ccc2c(c1)nc(CCC(=O)OCC(=O)Nc1cc(Cl)cc(Cl)c1)n2C	n	n	n	n	28	n	n
CC(N)C(=O)NC1C2C(=C(O)CC(O)C2O)C(=O)OC1(C)C(Cl)Cl (centres undefined)	n	n	n	n	93.5	99.8	25.6
CCOC(=O)C1=CN(Cc2ccco2)S(=O)(=O)N(C)C1c1ccc(C(F)(F)F)cc1 (centres undefined)	n	n	n	n	n	x	x
COc1ccc(C(=O)COc2coc(CN3CCc4ccccc4C3)cc2=O)cc1	x	n	x	x	x	x	x
O=C(Nc1nc(-c2ccccn2)cs1)c1ncc(Cl)c(Cl)c1Cl	n	n	n	n	n	x	x
CCOC(=O)C1=CCN(S(=O)(=O)c2ccc(F)cc2)C1c1ccccc1 (centres undefined)	x	x	x	x	n	x	x
Nc1ccc2cc3[nH]c4cc(N)ccc4c3nc2c1	n	n	n	n	27	n	31
CC(=O)Nc1ccc(S(=O)(=O)N2CCN(C(=O)N3CCCCC3)CC2)cc1	n	n	n	n	n	x	x
O=C(c1ccccc1)c1c[nH]c(C(=O)NNc2ccccc2)c1	n	n	n	n	27	n	n
CNC(=O)c1nnsc1S(=O)(=O)c1ccc(Cl)cc1	209.1	n	n	n	24.7	n	79.5
COc1ccccc1Cn1c(=S)[nH]c2ccc(F)cc2c1=O	n	n	n	n	108	131	n
O=C(COc1ccc(F)cc1)N(Cc1ccc(Cl)cc1)C1CCS(=O)(=O)C1 (centres undefined)	n	n	n	n	n	x	x
COC(=O)c1sc(N)c(C(=O)OC)c1COC(=O)[C@@H](NS(=O)(=O)c1cccc(Cl)c1)C(C)C	n	n	n	n	n	x	x
Cc1cccc(CS(=O)(=O)c2ncc(Cl)c(C(=O)NCc3ccccc3)n2)c1	n	n	n	n	26	n	46
O=C(O)COCC(=O)N1CCN(c2cc(C(F)(F)F)nc3ccccc23)CC1	n	n	n	n	n	x	x
O=C(Nc1ccccc1)C(=O)Nc1nc(-c2ccccn2)cs1	x	n	x	x	x	x	x
CC(=O)c1sc(NC(=O)C(C)C)nc1C	n	n	n	n	33	35	n
Cc1cc(C)nc(NC(=O)c2ccc(COc3ccccc3Cl)cc2)c1	n	n	n	n	27.0	n	n
CCCCNc1c(-c2ccc(OC)c(SC3CCCCC3)c2)nc2ccc(C)cn12	n	n	n	n	38!	50	53

Compound activity deposited in PubChem BioAssay by several laboratories.
